# Assay outcomes from PubChem BioAssay.
# Most compounds without a hit are left out; they make up all but 2.4% or so of the library.
# D2 PAM-1 = human D2 receptor positive allosteric modulation | AID 624464 | potentiation, % (test concentration not listed) | DiscoveRx D2 beta-arrestin cells, luminescence, 90 min; 100% = 57 uM dopamine signal | 360,000 compounds, 0.23% hits | P14416; in the data active = potentiation above about 50%; inconclusive = mostly about 30% to 49%
# Target sequence (P14416 whole entry, looked up): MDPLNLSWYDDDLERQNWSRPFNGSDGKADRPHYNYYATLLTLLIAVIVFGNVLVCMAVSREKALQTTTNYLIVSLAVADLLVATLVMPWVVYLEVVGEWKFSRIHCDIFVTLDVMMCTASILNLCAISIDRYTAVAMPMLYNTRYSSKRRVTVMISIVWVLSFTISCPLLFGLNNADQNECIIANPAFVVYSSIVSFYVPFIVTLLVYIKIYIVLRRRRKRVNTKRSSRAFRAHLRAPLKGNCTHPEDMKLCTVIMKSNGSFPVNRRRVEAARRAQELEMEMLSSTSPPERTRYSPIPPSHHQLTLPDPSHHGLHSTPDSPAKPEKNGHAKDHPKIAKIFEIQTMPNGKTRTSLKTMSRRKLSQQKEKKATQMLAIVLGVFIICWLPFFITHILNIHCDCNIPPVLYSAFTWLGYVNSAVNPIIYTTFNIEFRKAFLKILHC
#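 PathHunter D2 cells, attached overnight at 37 deg C, received compound in DMSO plus dopamine at EC20 (50 nM final) for 90 min at 37 deg C. Beta-arrestin recruitment was read as luminescence after 1 h with detection reagent at ambient temperature.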
# D2 ag-1 = human D2 receptor agonism in beta-arrestin assay; DiscoveRx PathHunter D2 beta-arrestin, luminescence, 90 min; 100% = 57 uM dopamine signal; activation, % (no concentration beside the values); 360,000 compounds, 0.084% hits; AID 624465; in the data active = activation above about 40%; inconclusive = between about 15% and that limit
#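 Agonist mode: compounds alone added to overnight-plated D2 PathHunter cells for 90 min at 37 C, with 57 uM final dopamine (EC100) defining full response. Beta-arrestin recruitment detected by chemiluminescent reagent, read after 1 h at ambient temperature.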
# D2 ag-2 = D2 dopamine receptor (human) agonism; activation, % at 2 µM; HEK293 T-REx D2 cells, calcium flux agonist mode; 340,000 compounds, 0.53% hits; AID 485358; P14416;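 active = activation over 3 SD above normal in the single-dose calcium agonist read, cut at about 30% in these data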; also: 0% is about no effect
#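 Calcium-flux readout, 1 cycle/sec over 180 s following compound pin transfer, in inducible HEK293 Trex D2 cells (force-coupled); dopamine controls included. Positive calcium responses during this window marked compounds as potential agonists.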
# D2 PAM-2 = positive allosteric modulators of human D2 dopamine receptor; HEK293 T-REx D2, calcium flux, EC20 dopamine potentiation; potentiation, % at 10 µM; 340,000 compounds, 0.34% hits; P14416;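 active = potentiation over 3 SD above the plate norm, cut at about 30% in these data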; also: 0% is about no effect
#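 Tetracycline-induced HEK293 T-REx cells force-coupled to calcium signalling expressed D2; compounds were pin-added after a 10 s baseline, read kinetically 180 s, then an EC20 dopamine challenge followed with a further 180 s calcium read.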
# D2 antagonist = antagonists of human D2 dopamine receptor. inhibition, % at 10 µM. P14416. HEK293 TREx D2 cells, calcium flux, dopamine EC80. 340,000 compounds, 2% hits; in the data active = inhibition above about 30%; inactive = below that, where a call was filed; also: 0% is about no effect
#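 Compounds are added to dye-loaded, induced HEK293 T-REx cells coupled to calcium release via D2; after a 3 min kinetic read an EC80 dopamine stimulus is given and fluorescence is recorded for 3 more min.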
# * marks the source's active call; other numbers are inactive results; ? = inconclusive; / = no result shown.
SMILES,D2 PAM-1,D2 ag-1,D2 ag-2,D2 PAM-2,D2 antagonist
C=CCNc1nc(N2CCCCC2)c(C#N)c2c1CN(Cc1ccccc1)CC2,-44,-5,0,-13,72*
COc1ccc(CCNC(=O)[C@H](C)NC(=O)N2CCn3c2nc2ccccc23)cc1OC,-9,-4,0,-4,37*
O=C(Nc1ccc(S(=O)(=O)Nc2ncccn2)cc1)c1cccnc1,1,1,0,6,42*
COCCN1C(=O)/C(=C/c2ccc(N3CCCC3)cc2)SC1=S,-9,-5,41*,5,9
COc1ccc(-n2c(=O)c3c4c(sc3n(Cc3ccc(F)cc3)c2=O)CN(C(C)=O)CC4)c(OC)c1,/,/,/,10,/
COCCn1c(SCC(=O)Nc2sc(C)c(C)c2C#N)nnc1-c1ccc(OC)cc1,-4,1,-2,-23,4
CCOC(=O)c1ccc(CN(Cc2ccccc2C)S(=O)(=O)c2ccc(F)c(C(=O)Nc3cccc(OC)c3)c2)cc1,/,/,/,11,/
Cc1ccc(C2CC(c3ccccc3)=NN2c2ccccc2)o1 (stereo unspecified),-9,-6,-1,-3,36*
COc1ccc(-c2nc3scc(CCNC(=O)c4cc(OC)cc(OC)c4)n3n2)cc1,/,/,-2,4,/
CCS(=O)(=O)N1CC(=O)N(c2ccc(C)c(C)c2)C(C)(C(=O)NC2CCCCC2)C1 (stereo unspecified),/,/,1,-6,/
Cc1nc(-c2ccc(F)cc2)c(CC(=O)N2CCN(S(=O)(=O)c3cccc([N+](=O)[O-])c3)CC2)s1,29,?,0,-5,34*
CCOc1ccccc1NC(=O)CSc1nncc2ccccc12,-10,-1,0,35*,-26
O=C(c1ccc2c3c(cccc13)CC2)C1CCCN(Cc2ccccn2)C1 (stereo unspecified),-7,-2,0,-18,37*
Cc1nc2nc(NC(=O)c3ccc(C(C)(C)C)cc3)[nH]n2c(=O)c1Cc1ccccc1,/,/,2,16,/
COc1ccc(NC(=O)CN(C)C(=O)c2cc(S(=O)(=O)N(C)C)ccc2N2CCCC2)cc1,3,0,1,8,38*
COc1ccc(OC(=O)c2cn(-c3cccc(OC)c3)c(=O)c3ccccc23)cc1,/,/,2,-16,/
COc1cccc(C(=O)NCC2CCCN(C3CCCCC3)C2)c1OC (stereo unspecified),1,0,1,-17,57*
Cc1cccc(/C(N)=N/OC(=O)c2ccc(Br)o2)c1,65*,?,0,4,6
COC(=O)c1sccc1NC(=O)Nc1ccc(C)c(C)c1,0,-6,0,-4,-3
CCOC(=O)c1sc2ccccc2c1S(=O)(=O)Nc1cccc(C(F)(F)F)c1,/,/,1,-3,/
Cc1ccc(-c2c[n+](Cc3ccc(Cl)cc3)c3n2CCC3)cc1,-18,-6,-1,-27,-13
CCN(CC)S(=O)(=O)c1cc(NC(=O)C(C)N2CCN(c3ccccn3)CC2)ccc1C (stereo unspecified),5,4,35*,-21,15
Cc1ccc(NC(=O)c2ccc(OCc3c(C)noc3C)cc2)nc1,5,0,-1,-4,34*
CCCNC(=O)C1CCC(CNS(=O)(=O)c2ccc3c(c2)CC(C)N3C(C)=O)CC1 (stereo unspecified),-10,-2,2,10,41*
COc1ccc2nc(SCC(=O)N3CCNC3=O)[nH]c2c1,-6,-2,1,6,44*
SMILES,D2 PAM-1,D2 ag-1,D2 ag-2,D2 PAM-2,D2 antagonist
COC(=O)CN1C(=O)COc2ccc(Cl)cc21,-4,-3,0,7,-9
O=C(COC(=O)c1nsc(Cl)c1Cl)NC1CCCCC1,-1,1,0,1,-17
COC(=O)c1ccc(NC(=S)Nc2ccc(O)cc2)cc1,-3,7,1,9,-5
CC(C)CN(C(=O)Cn1nnc(-c2ccc(F)cc2)n1)C1CCS(=O)(=O)C1 (stereo unspecified),-67,-6,1,-6,55*
CCOc1ccc(-c2cc3c(=O)n(CC(=O)Nc4c(C)cccc4C)ccn3n2)cc1,/,/,17,-5,/
COc1cc(C)cc2oc(=O)c(CC(=O)N3CCN(C(=O)C4COc5ccccc5O4)CC3)c(C)c12 (stereo unspecified),12,5,-1,3,37*
COc1ccc(Cl)cc1NC(=O)CSc1nnc(C2CC2)n1N,-8,-2,0,31*,-10
COc1ccc(NC(=O)C(CC(=O)O)C(C)c2ccccc2)cc1 (stereo unspecified),-3,-1,1,1,-5
CN1CCN(c2nc(Nc3ccccc3)nc(N)c2[N+](=O)[O-])CC1,-17,-2,-1,-25,83*
Cc1ccc(CSCC(=O)N2CCCC2)cc1,-2,-5,1,5,33*
CC(C)Cn1c(=S)[nH]c2cc(C(=O)O)ccc2c1=O,-8,-3,1,9,31*
COc1ccc(OC)c(CCNC(=O)CN2C(=O)CC(C)(C)S(=O)(=O)c3ccccc32)c1,-3,1,0,34*,-1
c1ccc(C(c2nnnn2Cc2ccco2)N2CCN(c3nc4ccccc4s3)CC2)cc1 (stereo unspecified),26,0,-1,30*,12
Cc1cccn2c(=O)c3cc(C(=O)N4CC(C)CC(C)C4)sc3nc12 (stereo unspecified),-4,-4,2,38*,-3
COc1ccc(OC)c(/C=C/C(=O)N(C)CC(=O)Nc2ccc(N3CCOCC3)cc2)c1,-27,1,1,-8,40*
CCOc1ccc(C(=O)NCC(=O)NCC(c2ccccc2OC)N2CCCC2)cc1 (stereo unspecified),-5,0,0,17,-9
O=C(Nc1ccccc1)c1cccc(N2C(=O)C3C4C=CC(C5CC45)C3C2=O)c1 (stereo unspecified),-2,2,1,0,32*
CCc1c(CN2CCN(c3cccc(C)c3C)CC2)csc1C,/,/,/,-12,/
O=C(Nc1ccc(O)cc1C(=O)O)c1ccc(NC(=O)c2ccco2)cc1,19,5,1,29,46*
N#CC(C#N)=C1C=C2C=C(N3CCOCC3)CCC2CC1 (stereo unspecified),14,-3,132*,-26,65*
Cc1ccc(C)c(NC(=O)c2nc(S(C)(=O)=O)ncc2N(Cc2ccc(C(C)(C)C)cc2)Cc2ccco2)c1,/,/,5,-7,/
CC1(c2ccc(OC(F)F)cc2)NC(=O)N(CC(=O)Nc2cccc(F)c2)C1=O (stereo unspecified),-4,1,33*,2,-14
O=C1CCCC(=O)N1c1ccc(N2CCOCC2)c([N+](=O)[O-])c1,-5,-4,0,0,-1
CCC(=O)N/C(N)=N/c1nc(C)c2cc(OC)ccc2n1,-8,1,/,/,/
Cc1ccc(C(=O)Nc2nc(-c3ccccc3)c(-c3ccccc3)o2)cc1,-24,0,-1,-12,-22
Cc1nc(NCC(c2ccccc2)N(C)C)c2c(C)c(C)sc2n1 (stereo unspecified),-17,0,-6,-15,-16
Cc1cc(C)n(C(=O)CN2C(=O)c3ccccc3C2=O)n1,-6,-1,-1,-2,3
CCn1c(SCc2nc3sc(C(=O)O)c(C)c3c(=O)[nH]2)nc2ccccc21,6,-1,2,3,-10
CC(C)N(C)c1ncnc2c1ncn2[C@H]1CN(Cc2ccc(F)cc2)C[C@@H](CO)O1,-10,-2,/,/,/
